# Results taken from the supplement of paper PMC10338343.
# ± gives the standard deviation.
# Legend:
# [1] = system: MILI (PIWIL2) piRISC loaded with L1MC piRNA (26 nt); test: pre-steady-state target cleavage rate (min^-1); guide: L1MC piRNA 5'p-UAACUAAAUACUAUGCAAGCUGUAGG; higher = faster piRNA-guided slicing of the target;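 note: 1 nM active piRISC with 0.1 nM target library at 33 °C single turnover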
# How it was run: (§1)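 Three pooled Cleave-'n-Seq trials supplied the data, with k3 capped at 0.0001 min^-1. In each, […] transcribed, DNA-blocked target RNA library and 1 nM active affinity-purified piRISC with one synthetic guide reacted in HEPES–potassium acetate buffer at 33 °C for 0–8 or 0–960 min, with or without 500 nM GTSF1 partner protein. Uncleaved targets were sequenced and normalised to depth and to weakly complementary targets. A burst-and-steady-state fit provided the pre-steady-state cleavage rate.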
# [2] = system: EfPiwi piRISC loaded with L1MC piRNA (26 nt); test: pre-steady-state target cleavage rate (min^-1); auxiliary factor: 500 nM Ephydatia muelleri Gtsf1; guide: L1MC piRNA 5'p-UAACUAAAUACUAUGCAAGCUGUAGG; MIWI and MILI are mouse PIWI proteins and EfPiwi is from a freshwater sponge; tags in brackets are library labels; higher = faster piRNA-guided slicing of the target
# How it was run: as §1
# [3] = auxiliary factor: 500 nM mouse GTSF1
# [4] = auxiliary factor: none (no GTSF1)
Sequence,"pre-steady-state target cleavage rate [1, 3]","pre-steady-state target cleavage rate [1, 4]",pre-steady-state target cleavage rate [2]
UCCUCCUACUGCUUGCAUAGUUUUUAGUUA,0.0525 ± 0.0085,0.00424 ± 0.002,0.0079 ± 0.0028
UCCUCCUACAGCUUGCAUAGUAUUUCGUUA,0.243 ± 0.043,0.0033 ± 0.0031,0.00416 ± 0.0023
UCCUGGAUGUGCUUGCAUAGUAUAUUAGUUA,0.111 ± 0.016,0.00381 ± 0.0027,0.0043 ± 0.0034
UCCUCCUACAGCUUGGAUAGUUUUUAGUUA,0.0664 ± 0.0092,0.00384 ± 0.0019,0.0265 ± 0.007
UCCUGGAUGAGCUGGCAUAGUAUUUAGUUA,0.185 ± 0.016,0.0101 ± 0.0034,0.0103 ± 0.0035
UCCUGGUCAGCUUGCAUAGUAUUUAGUUA,0.269 ± 0.016,0.012 ± 0.0027,0.14 ± 0.027
UCCUGGAACAGCUUGCAUAGUCUUUAGUUA,0.197 ± 0.016,0.00483 ± 0.0022,0.00979 ± 0.0029
UCCUGGAUGUGCUUGCAUAGUAUUGUAGUUA,0.0838 ± 0.018,0.0048 ± 0.0032,0.00579 ± 0.0041
UCCUCCUACAGCUUGCAUAGAUAUUUAGUUA,0.0178 ± 0.0058,0.00345 ± 0.0022,0.00501 ± 0.0032
UCCUGGAUGAGCUAGCAUAGUAUUUAGUAA,0.168 ± 0.021,0.00735 ± 0.0023,0.00419 ± 0.0024
UCCUGGUACAGCUUCAUAGUAUUUAGUUA,0.209 ± 0.027,0.00866 ± 0.0031,0.0159 ± 0.0055
UCCUGGAACAGCUUGCAAAGUAAUUAGUUA,0.131 ± 0.018,0.00424 ± 0.0022,0.00403 ± 0.002
UCCUGGUACAGCAAGCAUAGUAUUUAGUUA,0.232 ± 0.018,0.00852 ± 0.0027,0.00653 ± 0.0021
UCCUGGUACAGCUUGCAUCGUAUUUAGUUA,0.0739 ± 0.014,0.00985 ± 0.0037,0.00642 ± 0.0025
UCCUGGUUCAGCUUGCAUAGUAUUAAGUUA,0.186 ± 0.029,0.00855 ± 0.0027,0.00579 ± 0.0021
UCCUCCUACAGCUAGCAUAGUAUUAAGUUA,0.205 ± 0.019,0.0038 ± 0.0018,0.00633 ± 0.0029
UCCUGCUACAGCUAGCAUACUAUUUAGUUA,0.112 ± 0.018,0.0037 ± 0.0024,0.0063 ± 0.0019
UCCUGCUACAGCUUGCAUAGUGUUUAGUUA,0.197 ± 0.02,0.00436 ± 0.0027,0.0065 ± 0.0019
